We go through 14 molecules from PubChem BioAssay AID1224862 (National Center for Advancing Translational Sciences (NCATS), 2016).

Results filed as inconclusive are left out. Unmarked numbers belong to inactive results. Activity calls are given as the source filed them. Calls come from the whole dose curve; as a rule, active = well fitted cell-killing curve with a large enough effect; inconclusive = small, poorly fitted or top-dose-only effect, or effect the other way; inactive = flat fitted curve, though single readings scatter.

This test can be described thus: Compound cytotoxicity measured by an ATP content assay as a counter-screen for lead compounds in human astrocytoma cell line (SNB-19). Conditions: SNB-19 astrocytoma viability, ATP luminescence; series mostly up to 46.1 µM; activity change, negative = cytotoxicity: at the top concentration. The method, then: National Center for Advancing Translational Sciences [NCATS] Johns Hopkins University School of Medicine Florida State University Assay Overview: Many compounds can cause cytotoxicity at high compound concentrations. […] The compound cytotoxicity may also cause side effects or toxicity in human. Thus, the compound cytotoxicity needs to be measured in each cell type and each compound incubation time - same as these in the compound screening assay. The compound cytotoxicity can be measured by cell viability assays such as the ATP content assay. We use an ATP content assay kit for cell viability measurement. It measures ATP content (level) in human astrocytoma cell line (SNB-19) using a luminescence readout that is proportional to viable cell numbers. Decrease in the luminescence signal after the compound treatment indicates reduced cell viability and cell death caused by compound treatment.
Assay Protocol Summary: The medium for SNB-19 cells is composed of RPMI 1640 (ATCC, Cat.# 30-2001), 10% fetal bovine serum (FBS) (GE healthcare Life Sciences, Cat.# SH30071.03), and 1% Pen/Strep (Gibco, Cat.# 15140-122). The ATP content assay kit (PerkinElmer, Cat.# 6016731) was used to determine cell viability. The reagent was reconstituted and prepared as described by the manufacturer. Cells were seeded in 384- or 1536-well assay plates and cultured at 37 C with 5% CO2 for 16 to 20 hours. The typical cell seeding density in the 1536-well plate assay is 250 cells/well in 3ul medium for SNB-19 cells in tissue culture treated plates. Compounds were added to cells and incubated for a specific time such as 6, 24, or 72 hours before addition of the reagent mixture of the ATP content assay kit at 1:1 ratio. After incubation at room temperature for 10 minutes, the luminescence intensity in assay plates was measured using a ViewLux plate reader (PerkinElmer). […] The percentage inhibitions of the decreased cell viability by small molecules were then calculated that indicate compound cytotoxicity.
A general note: Counterscreens check selectivity or assay interference.
For `COP(=S)(OC)SCN1C(=O)c2ccccc2C1=O`, the “activity change, negative = cytotoxicity” value was -11.2%. Same read-out and setting: as for `CC[n+]1c(-c2ccccc2)c2cc(N)ccc2c2ccc(N)cc21`, the figure is 1.41%. In the case of `CC(C)[C@H]1C(=O)N[C@H](CO)Cc2c[nH]c3cccc(c23)N1C`, the “activity change, negative = cytotoxicity” value is 1.43%. Regarding `CC(C)N[C@@H]1CCn2c(=O)[nH]c3cccc(c32)[C@@H]1O`, the “activity change, negative = cytotoxicity” value was -5.26%. As for `O=S(=O)(CC1CS1)c1ccc(Oc2ccccc2)cc1` (centres undefined), the “activity change, negative = cytotoxicity” value was -10.2%. Consider `S=C(SSC(=S)N1CCCCC1)N1CCCCC1`, for which the “activity change, negative = cytotoxicity” value was -19.5%. As to `O=C1CCC[C@@H]2[C@H]3CCCN4CCC[C@@H](CN12)[C@@H]34`, the “activity change, negative = cytotoxicity” value is 13.7%. Same read-out and setting: as for `O=C1C=CC[C@@H]2[C@H]3CCCN4CCC[C@@H](CN12)[C@@H]34`, the figure is 23.5%. For `CC(O)CN1CCN(CC(=O)[O-])CCN(CC(=O)[O-])CCN(CC(=O)[O-])CC1.[Gd+3]` (centres undefined), the “activity change, negative = cytotoxicity” value was 7.64%. As for `COc1cccc2c1C(=O)c1c(O)c3c(c(O)c1C2=O)C[C@@](O)(C(=O)CO)CC3OC1CC(N2CCOC(OC)C2)C(O)C(C)O1` (some centres undefined), the “activity change, negative = cytotoxicity” value is 12.2%. Turning to `CN1CC[C@@]2(C)c3cc(OC(=O)Nc4ccccc4)ccc3N(C)[C@@H]12`, the “activity change, negative = cytotoxicity” value was 6.03%. Turning to `CC(C)[N+](C)(CCC(C(N)=O)(c1ccccc1)c1ccccc1)C(C)C`, the “activity change, negative = cytotoxicity” value is 13.4%. Consider `Oc1ccc([C@H]2CNCc3c2ccc(O)c3O)cc1O`, for which the “activity change, negative = cytotoxicity” value is 13.5%. As to `Cc1ccc([N+](=O)[O-])[c]2c1[O][Hg]2`, the Potency was 5.48 µM (active).
